Source: PubChem BioAssay
In the library only some 0.97% were active in any assay of this set; here they are far more common.
TLR9-MyD88 block: TLR9-MyD88 interaction inhibition; 340,000 compounds, 0.21% hits; Q9NR96+Q99836; inhibition, % at 4.98 µM; CHO BLA complementation TLR9-MyD88, CCF4 FRET ratio; AID 504734;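 active means inhibition above the mean over all tested compounds plus 3 SD, cut at about 21% in these data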;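 further: 0% = DMSO only wells and 100% = clavulanate BLA inhibitor control wells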
NTR1 agonist: agonists of human neurotensin receptor NTR1 | 330,000 compounds, 0.17% hits | AID 493036 | NTR1-U2OS beta-arrestin-GFP spot imaging, agonist mode | activation, % at 20 µM;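 active means activation at or above 40% of the spot to cytoplasm intensity ratio, with at least 20 cells analyzed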;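 further: 0% = DMSO without peptide and 100% = 100 nM NTR1 peptide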
Beta2AR agonist: activates human beta-2 adrenergic receptor causing internalization; Am2.2-beta2AR cells, FAP receptor internalization, flow cytometry; response, % (no concentration beside the values); 340,000 compounds, 0.43% hits; AID 504454;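 active means response above a set limit, near 3 SD of response in nonfluorescent compounds, cut at about 42% in these data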
Target sequence (P07550 whole entry, looked up): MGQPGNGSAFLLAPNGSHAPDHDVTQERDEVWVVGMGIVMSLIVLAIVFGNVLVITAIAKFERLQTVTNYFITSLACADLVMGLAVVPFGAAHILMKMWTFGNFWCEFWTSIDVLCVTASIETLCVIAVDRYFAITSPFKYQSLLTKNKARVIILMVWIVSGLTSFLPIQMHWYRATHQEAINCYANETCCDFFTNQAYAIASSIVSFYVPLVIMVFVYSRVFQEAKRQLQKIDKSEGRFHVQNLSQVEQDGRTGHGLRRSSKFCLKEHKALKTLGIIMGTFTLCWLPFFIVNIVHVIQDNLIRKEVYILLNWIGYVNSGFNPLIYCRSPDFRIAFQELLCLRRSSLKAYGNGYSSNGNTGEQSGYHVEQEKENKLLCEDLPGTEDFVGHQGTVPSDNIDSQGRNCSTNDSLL
TLR4-MyD88 BLA: TLR4-MyD88 interaction inhibition in cells; inhibition, % at 8.4 µM; O00206+Q99836; HeLa CL3-4 TLR4/MyD88 BLA complementation, FRET ratio; AID 861; 200,000 compounds, 0.18% hits; in the data active means inhibition above about 25%;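 further: 0% = vehicle and 100% = reference inhibitor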
NOD2-RIPK2 inh: inhibitors of human NOD2-RIPK2 interaction; AID 624267; O43353; 360,000 compounds, 0.38% hits; CHO BLA complementation NOD2-RIPK2, CCF4 ratio; inhibition, % at 4.98 µM; in the data active means inhibition above about 21%;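 further: 0% = vehicle only and 100% = reference blocker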
Bfl-1 A1 inh: inhibitors of the anti-apoptotic protein A1, read as caspase activation | MEF A1-2A-BIM cells, Caspase-Glo 3/7 luminescence, 3 h; percent of clofoctol response, vehicle zero | caspase activation, % (concentration not given with the values) | 330,000 compounds, 0.066% hits;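 active means over half of replicate activation scores above 10%, or exactly half above 10 with the replicate mean above 10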
NOD2-RIPK2 conf: NOD2-RIPK2 interaction inhibition confirmed. shares compounds with NOD2-RIPK2 inh. 1,200 compounds, 70% hits. inhibition, % at 4.98 µM. CHO cells, NOD2-RIPK2 BLA complementation, CCF4 FRET;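 active means mean inhibition across replicates above a set limit taken from the earlier primary screen, cut at about 21% in these data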;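 further: 0% = DMSO-only wells and the high end = clavulanate BLA-blocked wells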
NOD2 BLA counter: hits BLA reporter in NOD2-RIPK2 inhibitor counterscreen; shares compounds with NOD2-RIPK2 inh; CHO BLA reporter, CCF4 FRET ratio; inhibition, % at 4.98 µM; 1,200 compounds, 57% hits; AID 624371;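 active means mean inhibition above the low-control mean inhibition plus three low-control SD, cut at about 11% in these data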;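 further: 0% = DMSO only wells and 100% = clavulanate high control wells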
* marks the source's active call; other numbers are inactive results; / = no result shown.

SMILES	TLR9-MyD88 block	NTR1 agonist	Beta2AR agonist	TLR4-MyD88 BLA	NOD2-RIPK2 inh	Bfl-1 A1 inh	NOD2-RIPK2 conf	NOD2 BLA counter
O=C(O)COc1ccccc1/C=N/NC(=O)/C(=C\c1ccc2c(c1)OCO2)NC(=O)c1ccccc1	4	2	1	-10	-6	0	/	/
O=C(NCCN1CCOCC1)c1ccc(Cl)c(Cl)c1	-2	0	-7	/	-2	-1	/	/
N#CC1C(=O)c2ccccc2C1c1ccccc1 (stereo not given)	7	/	5	/	48*	/	-6	0
CC(C)OP(=O)(OC(C)C)C(Nc1ccccn1)c1ccc(F)cc1 (stereo not given)	-2	-2	10	15	1	0	/	/
CCc1nnc(NC(=S)Nc2ccccc2)s1	4	1	0	-2	3	-2	/	/
C=CC(=O)N1C/C(=C/c2ccc(F)cc2)C(=O)/C(=C\c2ccc(F)cc2)C1	16	/	48*	/	54*	/	64*	9
O=C1/C(=C\c2ccccc2)CN(C(=O)CCN2CCCCC2)C/C1=C/c1ccccc1	12	/	18	/	36*	/	55*	1
O=C(Cn1cc2c(n1)CCCC2)NCc1cccs1	-1	2	-1	7	-15	0	/	/
CCN(CC)CCN1C(=O)/C(=C\c2ccc(Cl)c([N+](=O)[O-])c2)SC1=Nc1ccc(OC)cc1	18	4	18	/	72*	0	54*	-28
CCc1sc(N2C(=O)C3C4CCC(C4=C(C)C)C3C2=O)nc1-c1ccccc1 (stereo not given)	0	11	10	-7	71*	1	-1	0
Cc1ccccc1N1C(=O)CC(Sc2nnc(-c3ccccc3)o2)C1=O (stereo not given)	-5	-1	16	-7	43*	2	34*	6
CCN(CC)CCC(=O)N1C/C(=C/c2ccccc2)C(=O)/C(=C\c2ccccc2)C1	11	/	17	/	24*	/	47*	-1
C(=Cc1c[nH]c2ccccc12)c1ccc2ccccc2n1	11	/	-289	/	29*	/	33*	47*
Cc1ccc(Cl)cc1N1CCN(C(=O)Cc2c(C(=O)O)[nH]c3ccccc23)CC1	13	-1	2	-3	-6	0	/	/
COc1ccc(-c2cc(C(=O)NC3CCCCC3)no2)cc1OC	-20	1	-6	/	58*	0	6	2
COc1cccc(C2=CC(c3cc(OC)ccc3OC)n3nnnc3N2)c1 (stereo not given)	4	2	-3	10	-10	0	/	/
Cc1cn2nc(N)c3ccccc3c2n1	1	-1	3	-4	37*	-1	-4	2
COc1ccc2c(c1)sc1nc(-c3ccccc3)cn12	-8	4	12	-5	40*	-10	9	-1
Cc1ccccc1C(=O)N1CCN(c2ccc(NC(=S)NC(=O)c3ccco3)cc2)CC1	-13	1	7	/	-11	0	/	/
CC(NC(=O)CN(c1cccc(C(F)(F)F)c1)S(=O)(=O)c1ccc(Cl)c([N+](=O)[O-])c1)c1ccccc1 (stereo not given)	8	14	19	-4	39*	0	35*	-1
Cc1ccc(CSCC(=O)Nc2cc(S(=O)(=O)N3CCOCC3)ccc2OC(C)C)cc1	-1	3	-4	/	-16	0	/	/
O=C(NN=Cc1c(O)ccc2ccccc12)c1ccncc1	19	/	-6	/	28*	/	27*	21*
O=C(Nc1cnccn1)c1csc2ccccc12	-1	-1	8	-3	33*	-5	-4	-3
CN(c1ccccc1)S(=O)(=O)c1ccc(NC(=O)c2ccccc2)cc1	10	2	3	-22	2	-1	/	/
Cc1ccc(C2CC(c3ccccc3C)n3nc(N)nc3N2)cc1 (stereo not given)	5	0	8	7	-7	0	/	/
SMILES	TLR9-MyD88 block	NTR1 agonist	Beta2AR agonist	TLR4-MyD88 BLA	NOD2-RIPK2 inh	Bfl-1 A1 inh	NOD2-RIPK2 conf	NOD2 BLA counter
CC1CCC(=NO)C(=NO)C1 (stereo not given)	6	/	-2	/	-5	/	/	/
Cc1ccc2nc(N(CCN(C)C)C(=O)/C=C/c3cccs3)sc2c1	16	7	1	-15	22*	-1	32*	25*
CC(C)c1ccc2c(c1)C1(NN=C(c3ccccc3)S1)C(=O)N2 (stereo not given)	13	6	5	12	26*	0	6	9
Cc1cccc(CS(=O)(=O)c2ncc(Cl)c(C(=O)NCc3ccc4c(c3)OCO4)n2)c1	0	20	13	/	39*	-1	42*	10
Cc1ccc2c(c1)=N/C(=N\c1[nH]c(O)c3ccccc13)N=2	-3	/	/	/	29*	/	51*	48*
CN(C)N1C(=O)CC(C)(c2ccc([N+](=O)[O-])cc2)C1=O (stereo not given)	4	5	1	/	-10	0	/	/
CC1CCCC(C)N1S(=O)(=O)c1ccc(Cl)cc1 (stereo not given)	-8	3	2	/	5	0	/	/
CCc1ccc(N2C(=O)Nc3ccc(Br)cc3C2(O)C(=O)NCCN(C)C)cc1 (stereo not given)	-9	0	19	/	4	0	/	/
CCOc1ccc(C(=O)C(CN2CCOCC2)c2ccccc2)cc1 (stereo not given)	-6	/	-1	0	6	-1	/	/
O=c1c(O)c(-c2ccc(O)c(O)c2)oc2cc(O)ccc12	20	/	8	/	25*	/	29*	28*
CCOc1ccc2nc3ccc4[nH]onc4c3c2c1	17	5	9	34*	34*	1	28*	37*
Cc1c(C)c(C)c(S(=O)(=O)NCCc2ccncc2)c(C)c1C	-5	-1	10	/	6	0	/	/
Cc1ccccc1CS(=O)(=O)c1nnc([C@H](CC(C)C)NC(=O)OC(C)(C)C)o1	0	20	64*	11	26*	-1	42*	-5
COC(=O)C1=NNC2(C)C(=O)N(c3ccc(C)cc3)C(=O)C12 (stereo not given)	0	3	3	/	0	0	/	/
